Where “and” joins values, the source holds several entries; their conditions need not be identical. Equal values may be shown once. Inconclusive results are not listed. The source holds several records for some structures; these can differ, active in one and inactive in another. Calls of active or inactive are those of the source. How the source made its calls: active means hit-call score of the fitted dose curve at least 0.9, where 1 is the maximum; inconclusive means response in the unintended direction; inactive means score below 0.9.
read-out: Cytochrome P450 2B6 (Homo sapiens) (UniProt P20813); assay: CLD_CYP2B6_48hr: CellzDirect (CLD) Gene Expression Assay for xenobiotic metabolism (CYP2B6) at 48 hours (AID 2283699);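 further: actives raise transcript level above DMSO so potency reflects induction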
Experimental: CLD_48hr is a cell-based, multiplexed-readout assay that uses hepatocyte, a human liver primary cell, with measurements taken at 48 hours after chemical dosing in a 96-well plate.CLD_CYP2B6_48hr is one of 16 assay component(s) measured or calculated from the CLD_48hr assay. It is designed to make measurements of mRNA induction, a form of inducible reporter, as detected with chemiluminescence signals by Quantitative Nuclease Protection Assay (qNPA) technology.Data from the assay component CLD_CYP2B6_48hr was analyzed at the endpoint, CLD_CYP2B6_48hr, in the positive analysis fitting direction relative to DMSO as the negative control and baseline of activity. Using a type of inducible reporter, gain-of-signal activity can be used to understand changes in the reporter gene as they relate to the gene CYP2B6. Furthermore, this assay endpoint can be referred to as a primary readout. To generalize the intended target to other relatable targets, this assay endpoint is annotated to the cyp intended target family, where subfamily is xenobiotic metabolism.
Human hepatocyte cultures were treated daily for two consecutive days with fresh dosing solutions containing appropriate concentrations of the 320 ToxCast chemicals (chemical identities were blinded to CellzDirect and other ToxCast collaborators), vehicle control (0.2% DMSO), and positive control inducers as summarized in Table 1. Due to the large number of treatment groups and chemicals examined, the ToxCast chemicals were divided into two groups (spanning two independent cultures of hepatocytes from separate donor preparations (Hu778: ToxCast plates 1 and 2; Hu776: ToxCast plates 3 and 4). Each preparation of human hepatocyte cultures was treated with respective vehicle control, medium only control, set of six positive controls/reference chemicals for the five hepatic receptor pathways, and a subset of eight of the ToxCast chemicals (indoxacarb, pyrithiobac-sodium, norflurazon, cyhalofop-butyl, methomyl, thiram, acetochlor, and propiconazole). These replicate data, coupled with internal replicates designed within the blinded ToxCast chemical library, provided additional data to evaluate interindividual differences between hepatocyte preparations and their potential impact on chemical profiles.Cell morphology and integrity were evaluated using phase-contrast microscopy as an indicator of hepatocyte cell health (Tyson & Green, 1987). Cultures for each treatment group (i.e., media, vehicle [0.2% DMSO], positive control inducers [multiple concentrations], and the ToxCast chemicals [multiple concentrations]) were observed and cell morphology was assessed relative to vehicle control cultures at each harvest time point (0, 6, 24, or 48 h). […] Images were evaluated at the conclusion of the study to assess changes in cell integrity and account for the effects of chemical exposure on uncharacteristic changes in concentration-dependent gene expression profiles. The results from these determinations of apparent cytotoxicity were annotated (yes/no) alongside the corresponding qNPA data for reference.At the conclusion of each treatment period, hepatocyte cultures (96-well) were washed with 1 volume of HBSS, lysed by addition of 25 ul ArrayPlate lysis buffer (HTG, Tucson, AZ), and 70 ul/well of Denaturation Oil, denatured by incubation at 95C for 10 min, and frozen at approximately -70C until analysis by nuclease protection assay (qNPA) (Roberts et al., 2007). For qNPA analysis, cell lysates were thawed at 50C for approximately 30 min, qNPA probes were added, and samples were incubated at 95C for 10 min to begin the detection process by denaturing the target RNA, dissociating the duplexes and secondary structure hybridization. At the conclusion of the hybridization period, S1 nuclease reagent was added to each sample to digest all nonprotected nucleotides at 50C for 60-90 min. […]

Structure (SMILES)	outcome	AC50
O=C(O)COc1nc(Cl)c(Cl)cc1Cl	inactive	–
CCc1nn(C)c(C(=O)NCc2ccc(C(C)(C)C)cc2)c1Cl	–	37.3 µM (active)
CCCCC(CC)COC(=O)c1ccccc1C(=O)OCC(CC)CCCC (stereo not given)	inactive	–
CO/C=C(/C(=O)OC)c1ccccc1Oc1cc(Oc2ccccc2C#N)ncn1	–	2.46 µM (active)
N#CC(CCc1ccc(Cl)cc1)(Cn1cncn1)c1ccccc1 (stereo not given)	–	0.434 µM (active)
COC(=O)C=C(C)OP(=O)(OC)OC	–	0.0004 µM (active)
CCCCNC(=O)OCC#CI	inactive	–
O=C(Nc1ccccc1)Nc1ccnc(Cl)c1	–	6.77 µM (active)
CON(C)C(=O)Nc1ccc(Cl)c(Cl)c1	–	1.31 µM (active)
CCON=C(CC)C1=C(O)CC(c2c(C)cc(C)cc2C)CC1=O (stereo not given)	inactive	–
Cc1cc(Cl)ccc1OCC(=O)O	inactive	–
CC1=C(C(=O)Nc2ccccc2)SCCO1	–	20 µM (active)
COc1nc(NC(C)C)nc(NC(C)C)n1	–	5.98 µM (active)
C=CCC1=C(C)C(OC(=O)C2C(C=C(C)C)C2(C)C)CC1=O (stereo not given)	–	12.8 µM (active)
C=CCC1=C(C)[C@@H](OC(=O)[C@@H]2[C@@H](C=C(C)C)C2(C)C)CC1=O	–	4.38 µM (active)
COc1nc(C)nc(NC(=O)NS(=O)(=O)c2ccccc2CCC(F)(F)F)n1	–	2.5 µM (active) and 990 nM (active) and 836 nM (active)
C#CCOS(=O)OC1CCCCC1Oc1ccc(C(C)(C)C)cc1 (stereo not given)	–	2 µM (active)
C=CC1(C)OC(=O)N(c2cc(Cl)cc(Cl)c2)C1=O (stereo not given)	inactive	–
CN(C)C(=S)SSC(=S)N(C)C	inactive	–
CC(C)Oc1cc(-n2nc(C(C)(C)C)oc2=O)c(Cl)cc1Cl	–	2.67 µM (active)

Structure (SMILES)	outcome	AC50
Cc1c(F)c(F)c(COC(=O)C2C(/C=C(\Cl)C(F)(F)F)C2(C)C)c(F)c1F (stereo not given)	–	4.39 µM (active)
CCOC(=O)C(Cl)Cc1cc(-n2nc(C)n(C(F)F)c2=O)c(F)cc1Cl (stereo not given)	–	20 µM (active)
COC(=O)C(C)Oc1ccc(Oc2ccc(Cl)cc2Cl)cc1 (stereo not given)	inactive	20 µM (active)
CCNc1nc(Cl)nc(NCC)n1	–	6.18 µM (active)
N#Cc1nn(-c2c(Cl)cc(C(F)(F)F)cc2Cl)c(N)c1S(=O)C(F)(F)F (stereo not given)	–	1.9 µM (active)
CCCCOC(=O)c1ccccc1C(=O)OCCCC	inactive	–
Fc1ccc(Oc2ccnc3cc(Cl)cc(Cl)c23)cc1	inactive	–
CCCC1COC(Cn2cncn2)(c2ccc(Cl)cc2Cl)O1 (stereo not given)	–	1.89 µM (active)
Oc1ccccc1-c1ccccc1	–	8.64 µM (active)
COc1nc(C)nc(NC(=O)NS(=O)(=O)c2ccccc2Cl)n1	inactive	–
O=C(O)c1nc(Cl)ccc1Cl	–	4.4 µM (active)
COc1cnc(OC)n2nc(NS(=O)(=O)c3c(OCC(F)F)cccc3C(F)(F)F)nc12	inactive	–
COP(=S)(OC)Oc1nc(Cl)c(Cl)cc1Cl	–	7.69 µM (active)
CC(C)C1(C)N=C(c2nc3ccccc3cc2C(=O)O)NC1=O (stereo not given)	–	0.000357 µM (active)
CC1COC(Cn2cncn2)(c2ccc(Oc3ccc(Cl)cc3)cc2Cl)O1 (stereo not given)	inactive	–
CCNc1nc(Cl)nc(NC(C)C)n1	–	3.97 µM (active)
COC(=O)N(OC)c1ccccc1COc1ccn(-c2ccc(Cl)cc2)n1	inactive	–
CC(Oc1ccc(Cl)cc1Cl)C(=O)O (stereo not given)	inactive	–
CCOc1cc(Oc2ccc(C(F)(F)F)cc2Cl)ccc1[N+](=O)[O-]	–	1.83 µM (active)
